# In the library only some 10% were active in any assay of this set; here they are far more common.
# NIH3T3 tox – NIH 3T3 cell cytotoxicity | NIH 3T3 viability, CellTiter-Glo ATP luminescence, 48-72 h | Potency, µM (top dose mostly 96.7 µM), without a hit: at the highest dose activity change, negative = cytotoxicity, most hits filed as inhibitors | hit rate 4.3% among 94,000; note: % is set by controls: 0 for no effect and ±100 for the full control effect; nearly all actives have a fitted effect of over 55% in size
#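 Mouse fibroblast NIH 3T3 cells, 400 per well, received compound via pintool and were incubated for 48 or 72 hr prior to CellTiter-Glo ATP luminescence measurement.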
# GPT2 inhibitor – blocks human glutamate pyruvate transaminase 2 | AID 1671188 | Recombinant GPT2, coupled pyruvate oxidase/HRP Amplex Red fluorescence | Potency, µM (top dose mostly 57.7 µM), inactives show at the top dose activity change, negative = inhibition, most hits filed as inhibitors | hit rate 0.25% among 100,000 | Q8TD30; note: % is set by controls: 0 for no effect and ±100 for the full control effect; nearly all actives have a fitted effect of over 60% in size
#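 Inhibition is scored from Amplex Red fluorescence generated when pyruvate oxidase and HRP act on pyruvate released by GPT2. Reactions contain 10ng/uL enzyme, 250uM a-KG and 2mM L-alanine and run 30 min at room temperature.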
# NPR1 antag – human Npr1 receptor antagonism; Potency, µM (titrated, usually from 46.3 µM), without a hit: at the highest dose activity change, negative = inhibition, hits mostly inhibitors; hit rate 1.6% among 76,000; HEK293 hNpr1 GloSensor cGMP, ANP-stimulated luminescence; P16066; AID 1347048; calls by dose curve; note: % is set by controls: 0 for no effect and ±100 for the full control effect; nearly all actives have a fitted effect of over 60% in size
#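 HEK293 cells stably expressing human Npr1 and cGMP GloSensor pGS-40F, loaded 2 h with 2% GloSensor reagent, given compound 30 min at room temperature. Luminescence read before and 20 min after 0.1 nM hNppA.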
# Luciferase inh – blocks purified firefly luciferase enzyme activity | P08659 | hit rate 2.5% among 76,000 | Potency, µM (series often up to 115 µM), most hits filed as inhibitors | purified P. pyralis luciferase, luminescence, biochemical; note: % is set by controls: 0 for no effect and ±100 for the full control effect; nearly all actives have a fitted effect of over 65% in size
#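 Luminescence read by CCD imager after adding enzyme (10nM final) to wells holding compound, titrated in qHTS. Substrates 10uM each D-luciferin and ATP; buffer 50mM Tris acetate pH 7.5, 10mM Mg acetate, Tween-20, BSA.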
# HEK cytotox – cytotoxic compounds in HEK 293 cells | hit rate 6.6% among 94,000 | HEK 293 viability, ATP luminescence (CellTiter-Glo), 48-72 h | Potency, µM (series often up to 115 µM), inactives show at the top dose activity change, negative = cytotoxicity, usual class: inhibitors; note: % is set by controls: 0 for no effect and ±100 for the full control effect; nearly all actives have a fitted effect of over 60% in size
#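 Cells seeded first (HEK 293, 250 cells/well), then compound added by pintool. Incubation ran 48 or 72 hr at 37 degree Celsius. CellTiter-Glo was added and luminescence imaged after 10 min at room temperature.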
# Npr1 antag conf – confirmation of human Npr1 natriuretic peptide receptor antagonists | shares compounds with NPR1 antag | HEK293 hNpr1 cGMP GloSensor luminescence, ANP-stimulated | Potency, µM (top dose mostly 57.6 µM), without a hit: top-dose activity change, negative = inhibition, hits mostly inhibitors | hit rate 76% among 1,400 | AID 1347044; calls by dose curve; note: nearly all actives have a fitted effect of over 70% in size
# Npr2 selectivity – hNpr2 antagonism, selectivity versus Npr1 | Potency, µM (series often up to 57.6 µM), for inactives: at the top dose activity change, negative = inhibition, usual class: inhibitors | HEK293 hNpr2 GloSensor cGMP luminescence, CNP-stimulated | hit rate 67% among 1,400 | shares compounds with NPR1 antag; calls by dose curve; note: nearly all actives have a fitted effect of over 70% in size
# FLuc counter – FLuc enzyme inhibition, Npr1 counter-screen; AID 1347047; purified FLuc enzyme, luminescence, Km substrate; Potency, µM (doses to about 57.6 µM), inactives show at the top dose activity change, negative = inhibition, usual class: inhibitors; shares compounds with NPR1 antag; hit rate 0.7% among 1,400; note: 0% is about no effect
# GloSensor ctrl – reduces cGMP signal in GloSensor control cells; shares compounds with NPR1 antag; HEK293 GloSensor cGMP, SNP-stimulated, luminescence; Potency, µM (doses to about 57.6 µM), inactives show at the highest dose activity change, negative = inhibition, most hits filed as inhibitors; hit rate 69% among 1,400; calls by dose curve; note: % is set by controls: 0 for no effect and ±100 for the full control effect; nearly all actives have a fitted effect of over 70% in size
# * hit, by the source's call; i = inactive; u = inconclusive; x = no result shown; [ ] = remark or other dose. Unless noted, calls come from the whole dose curve; as a rule, active = well fitted curve in the direction sought with a large enough effect; inconclusive = small, poorly fitted or top-dose-only effect, or another doubt; inactive = no such curve, though single readings can be large; an effect the other way counts as inactive or inconclusive. Potency is the fitted concentration of half-maximal effect.
SMILES,NIH3T3 tox,GPT2 inhibitor,NPR1 antag,Luciferase inh,HEK cytotox,Npr1 antag conf,Npr2 selectivity,FLuc counter,GloSensor ctrl
O=C(CN1C(=O)C(Oc2ccc(F)cc2)C12CCCCC2)NCCc1ccccn1 (stereo unspecified),-19.0%,i,x,x,-7.1%,x,x,x,x
CCN(CC)C(=O)c1cc2c(s1)CCC(C(=O)Nc1ccc(OC)c(F)c1)C2 (stereo unspecified),u,i,12.6µM*,i,u,24.3µM*,21.7µM*,-1.6%,24.3µM*
O=C(CCC1CCN(c2cc(NC3CC3)ncn2)CC1)N1CCN(c2ccccc2F)CC1,u,i,12.6µM*,i,u,24.3µM*,21.7µM*,-22.8%,24.3µM*
CC(C)Oc1ccc(CN2C[C@@H](CO)[C@H](c3ccncc3)C2)cc1,-15.1%,-0.3%,11.2µM*,i,39.8µM*,u,u,1.5%,27.3µM*
COc1ccc(-c2noc(CC3CCN(C(=O)CCCc4ccccc4)CC3)n2)cc1,u,i,u,i,28.2µM*,17.2µM*,19.3µM*,-5.5%,19.3µM*
Cc1noc(C)c1S(=O)(=O)N1CCN(c2ccc3nnc(C4CC4)n3n2)CC1,-16.2%,x,x,x,-3.9%,x,x,x,x
Cc1nn2c(c1-c1ccccc1[S+](C)(=O)[O-])N(CCCc1ccccc1)CCC2,u,0.6%[88.5 µM],17.8µM*,i,u,5.59µM*,25µM*,3.2%[86.2 µM],4.44µM*
CCC(=O)N1CCc2sc(C(=O)N3CCN(c4cccc(Cl)c4)CC3)cc2C1,u,4.0%,10µM*,i,u,19.3µM*,19.3µM*,4.9%,17.2µM*
CC(C)CNc1ccc2c(n1)C(C)(C(=O)NC1COC1)CN(Cc1ccccc1)C2 (stereo unspecified),u,-12.3%[88.5 µM],-10.8%[70.6 µM],i,u,x,x,x,x
COCCN1CCCCCC(O)c2cc(C(=O)N(C)Cc3cccnc3)ccc21 (stereo unspecified),u,i,3.9%,i,u,x,x,x,x
COc1cccc(CCC(=O)N2[C@@H]3CC[C@H]2CC(NC(=O)c2ccc(F)cc2)C3)c1 (stereo partly specified),-17.5%,u,-1.4%,i,-7.5%,x,x,x,x
COc1cc(N2CCC(CO)(Cc3ccccc3C(F)(F)F)CC2)ncn1,u,5.0%,11.2µM*,i,u,19.3µM*,19.3µM*,-1.8%,15.3µM*
COc1ccc(-c2ccc3ncc(Nc4ccccc4OC)n3n2)cn1,u,i,-2.2%[70.6 µM],i,u,x,x,x,x
Cc1ccccc1Cn1cc(-c2ccncc2)cc1C(=O)NC1CC1,u,-1.3%,0.8%,i,u,x,x,x,x
O=C1NC2(CCN(C(=O)c3ccccn3)CC2)COc2ccccc21,2.6%[138 µM],-6.0%[88.5 µM],u,i,-14.6%[172 µM],u,25µM*,-14.4%[86.2 µM],11.9%[86.2 µM]
CC1=C[C@@H](CNC(=O)c2ccc(C#N)cc2)[C@H](C(C)C)C[C@H]1CC(=O)NCCN(C)C,-23.0%[174 µM],2.5%[88.5 µM],-1.4%[70.6 µM],i,u,x,x,x,x
NC(=O)c1cccc(-c2ccc3c(n2)CN(Cc2ccc(F)cc2)C(=O)CO3)c1,u,0.8%[88.5 µM],u,i,u,x,x,x,x
COCC(NC(=O)c1ccc2nc(C3CCCCC3)oc2c1)c1ccnn1C (stereo unspecified),-23.7%,-3.4%,u,i,u,-29.3%,u,4.8%,-8.6%
CC1=NS(=O)(=O)N(Cc2ccccc2)C=C1C(=O)OCc1noc(-c2ccc(C)c(C)c2)n1,u,i,11.2µM*,i,u,17.2µM*,u,-1.9%,15.3µM*
COc1ccc(CN2C=C(C(=O)OCc3noc(-c4cccc(OC)c4)n3)C(C)=NS2(=O)=O)cc1,u,1.4%,u,i,u,u,-29.6%,0.4%,u
CCc1cc(N2CCCC(C(=O)c3sccc3C)C2)ncn1 (stereo unspecified),-38.8%,1.3%,7.08µM*,i,31.6µM*,7.69µM*,12.2µM*,2.9%,7.69µM*
Cc1ccc(NC(=O)COc2cccc(-c3nnc4n3CCCC4)c2)cc1,-20.4%,i,3.7%,i,-10.4%,x,x,x,x
CNC(=O)N1CCC(OC2CCN(Cc3ccccc3)CC2)CC1,-13.4%,i,-0.1%,i,5.7%,x,x,x,x
O=C(c1ccccc1)N1CCc2sc(C(=O)N3CCN(c4ccccc4)CC3)cc2C1,u,-14.9%,10µM*,i,u,21.7µM*,27.3µM*,-3.6%,21.7µM*
CSc1ccccc1-c1nc(C2CCOC2)no1 (stereo unspecified),u,-15.9%,3.2%,i,-2.2%,x,x,x,x
SMILES,NIH3T3 tox,GPT2 inhibitor,NPR1 antag,Luciferase inh,HEK cytotox,Npr1 antag conf,Npr2 selectivity,FLuc counter,GloSensor ctrl
CCOC(=O)c1ccc(NC(=O)CC2CCCCN(C)C2=O)cc1 (stereo unspecified),-7.1%,2.9%,-1.6%,i,-18.9%,x,x,x,x
O=C(c1ccc(F)cc1)N1CCN(Cc2ccccc2-c2cccnc2)CC1,u,4.7%,x,x,u,x,x,x,x
CC(C)c1ccc(CC(=O)N2CCCc3ncc(C(=O)NCC(C)(C)CO)cc32)cc1,-2.2%[138 µM],-1.3%[88.5 µM],-3.9%[70.6 µM],i,u,x,x,x,x
COc1ccc(CC(=O)N2CCCN(c3cc(-c4ccc(Br)cc4)[nH]n3)CC2)cc1OC,u,u,u,i,u,x,x,x,x
Fc1ccc2c(c1)nc1n2[C@@H](CNCc2cnc3ccccc3c2)COC1,-26.4%[138 µM],-5.4%[88.5 µM],35.5µM*,i,u,39.6µM*,u,-2.6%[86.2 µM],39.6µM*
Cc1noc(C)c1[S+](=O)([O-])N1CCCC(C(=O)N2CCC(c3nc4ccncc4[nH]3)CC2)C1 (stereo unspecified),-23.8%,u,x,x,-15.5%,x,x,x,x
